Laboratory results reported in PubChem BioAssay (NCI).
This is part of a sample that, as a whole, favours compounds with a hit. Of some 83,000 tested, about 20% had one in any assay.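 Results are percent growth after 48 hours of single-concentration exposure. 100 means growth as in untreated cells, lower positive values show inhibition; negative values down to -100 show cell death.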 A number with no mark means an inactive call. Activity calls are given as the source filed them. The calls were made as follows: active = growth percent below 10; inactive = the rest.

Experiments:
Assay in all cases: NCI-60 one-dose screen, 48 h (100 = growth as untreated, 0 = no growth, -100 = all killed)
Conditions in all cases: 10 µM unless noted
NCI-H23 lung = tested on: NCI-H23 lung
NCI-H226 lung = tested on: NCI-H226 lung
NCI-H322M lung = tested on: NCI-H322M lung
HOP-62 NSCLC = tested on: HOP-62 NSCLC
NCI-H460 lung = tested on: NCI-H460 lung
HOP-92 NSCLC = tested on: HOP-92 NSCLC
NCI-H522 lung = tested on: NCI-H522 lung
A549/ATCC NSCLC = tested on: A549/ATCC NSCLC
786-0 renal = tested on: 786-0 renal
COLO 205 colon = tested on: COLO 205 colon
DU-145 prostate = tested on: DU-145 prostate
K-562 leukemia = tested on: K-562 leukemia
MALME-3M melanoma = tested on: MALME-3M melanoma
MDA-MB-231 breast = tested on: MDA-MB-231 breast
RXF 393 renal = tested on: RXF 393 renal
SF-268 CNS = tested on: SF-268 CNS
SF-295 CNS = tested on: SF-295 CNS
SF-539 CNS = tested on: SF-539 CNS
UACC-257 melanoma = tested on: UACC-257 melanoma
M14 melanoma = tested on: M14 melanoma

Row | SMILES | growth (NCI-H23 lung) | growth (NCI-H226 lung) [%] | growth (NCI-H322M lung) | growth (HOP-62 NSCLC) | growth (NCI-H460 lung) | growth (HOP-92 NSCLC) | growth (NCI-H522 lung) | growth (A549/ATCC NSCLC) | growth (786-0 renal) | growth (COLO 205 colon) | growth (DU-145 prostate) | growth (K-562 leukemia) | growth (MALME-3M melanoma) | growth (MDA-MB-231 breast) | growth (RXF 393 renal) | growth (SF-268 CNS) | growth (SF-295 CNS) | growth (SF-539 CNS) | growth (UACC-257 melanoma) | growth (M14 melanoma)
1 | Cc1[nH]c(C(=O)Nc2ccccc2OC2CCNCC2)c(Cl)c1Cl | 42.8% | 98.6 | 31.3% | 11.4% | 5.07% (active) | -2.05% (active) | -24.7% (active) | 27.3% | -56.6% (active) | -9.94% (active) | 16.4% | -2.5% (active) | -49.5% (active) | -43.4% (active) | -85.4% (active) | 39.4% | -20.2% (active) | -94.1% (active) | 13.7% | -51.6% (active)
2 | COc1ccc(-c2ccc(-c3ccc(C(=N)N)cc3)s2)cc1Cl | 61.4% | 92.8 | -35.5% (active) | 34.5% | -66.4% (active) | 75.8% | -36.1% (active) | -48.2% (active) | -83.1% (active) | -36.1% (active) | -87.5% (active) | -36.8% (active) | 57.5% | -60.7% (active) | 60.7% | 20% | -37.5% (active) | -59% (active) | 88.1% | 38.6%
3 | CS(=O)(=O)Nc1cc(-c2ccc3ncnc(Nc4ccc5c(cnn5Cc5cccc(F)c5)c4)c3c2)cnc1Cl | 10.4% | 20.8 | -5.63% (active) | 9.82% (active) | 22.8% | -20.1% (active) | -11% (active) | 23.6% | 13.3% | -20.2% (active) | 16.2% | 19.4% | -36.1% (active) | 1.43% (active) | -25.7% (active) | 1.24% (active) | 6.42% (active) | -16.6% (active) | 20.2% | 1.49% (active)
4 | CN1C(=O)/C(=C\c2c(Cl)cccc2Cl)c2ccccc21 | 90.7% | 100 | 96.5% | 86.5% | 103% | 83.4% | 83.3% | 88% | 84.3% | 113% | 99.6% | 30.7% | 79% | 87.2% | 85.1% | 87.2% | 86.3% | 87.1% | 87.2% | 75.5%
5 | CN1C(=O)/C(=C\c2nc([P+](c3ccccc3)(c3ccccc3)c3ccccc3)c(N3CCOCC3)o2)SC1=S | 81.6% | 106 | 91.2% | 97.9% | 97.6% | -33.6% (active) | 93.6% | 86.1% | 97.5% | 88.1% | 100% | 17.2% | -10.8% (active) | 54.8% | 98.1% | 97.3% | 103% | 63% | 61.1% | 47%
6 | C#CCOc1ccc2ncnc(Nc3ccc(NC(=O)C=C)cc3)c2c1 | 2.09% (active) | 97.7 | 69.5% | 78.5% | 24.1% | -36.8% (active) | -75.7% (active) | 80% | -37.7% (active) | -57.6% (active) | -29.8% (active) | -35.7% (active) | -74.4% (active) | -71.7% (active) | -80.6% (active) | 6.18% (active) | 83.2% | -10.4% (active) | -26.3% (active) | -52.4% (active)
7 | O=C(NCc1ccc(Cl)cc1Cl)C1CCC(=O)N1c1cccs1 (stereo not given) | 91% | 103 | 104% | 92.9% | 104% | 103% | 76.8% | 86.3% | 94% | 96.8% | 108% | 108% | 96.3% | 96.5% | 109% | 100% | 90.8% | 93.6% | 90.8% | 104%
8 | CCCCNCCCCCNc1cc(OC)cc2cccnc12 | 101% | 96.5 | 106% | 88% | 106% | 49.2% | 94% | 95.9% | 90.1% | 93.7% | 120% | 76.8% | 80.8% | 87.3% | 87.7% | 95% | 96.1% | 92.8% | 93.1% | 97.1%
9 | Cc1nc2sc(C(=O)Nc3ccc(Br)cc3)c(N)c2cc1C(O)c1ccccc1 (stereo not given) | 61.1% | 68 | 90.4% | 67.5% | 69% | 77% | 60.5% | 64.4% | 81% | 64.5% | 81.7% | 12.1% | 63.9% | 57.9% | 86.6% | 75.8% | 69.5% | 66.7% | 61.8% | 38.9%
10 | COc1cc2ncnc(Nc3ccc(S(=O)(=O)Nc4cc(C)on4)cc3)c2cc1OCCCN1CCN(c2ccc(F)cc2)CC1 | 105% | 98.1 | 99.6% | 92.2% | 102% | 125% | 91% | 101% | 110% | 105% | 112% | 89.8% | 99.3% | 89.6% | 105% | 97.9% | 102% | 96.4% | 106% | 108%
11 | Nc1ncnc2c1c(-c1cccc(Cl)c1)nn2CC(=O)N1CCOCC1 | 97.5% | 93 | 102% | 109% | 107% | 105% | 102% | 99.9% | 94.8% | 116% | 111% | 105% | 110% | 104% | 99% | 98.4% | 98.6% | 96.2% | 103% | 104%
12 | CS(=O)(=O)Nc1cncc(-c2ccc3ncnc(Nc4cncc(Cl)c4)c3c2)c1 | 80% | 80.8 | 71.7% | 73.4% | 103% | 31.5% | 50.2% | 81.7% | 82.3% | 93.8% | 88.4% | 100% | 65.1% | 77.1% | 87.3% | 68.1% | 97.1% | 74.6% | 67.9% | 93.1%
13 | CCCCCCC12CCC(=O)N1CCc1cncn12 (stereo not given) | 108% | 99.8 | 109% | 100% | 105% | 113% | 90% | 95.3% | 112% | 106% | 109% | 100% | 120% | 110% | 92.4% | 120% | 105% | 106% | 101% | 113%
14 | COc1ccc(Nc2ncc(Br)c(NCCCNC(=O)c3cccs3)n2)cc1 | 39.2% | 33.1 | 56.5% | 22.6% | 25.1% | 30% | 61.3% | 42.9% | 34.3% | 33.2% | 35.6% | 28% | 55.4% | 31.2% | -26.7% (active) | 13.2% | 52.4% | 14.8% | 105% | 50.2%
15 | COc1c(B(O)O)cccc1-c1cc(C)c2c(ccc3[nH]ncc32)n1 | 78.4% | 89.7 | 74.3% | 46.3% | 71% | 41.8% | 62.6% | 75.1% | 40.9% | 93.3% | 80.8% | 99.4% | 179% | 22.1% | 7.05% (active) | 62.7% | 87.8% | 25.2% | 126% | 131%
